# From PubChem BioAssay (Tox21)
# Records with an inconclusive call do not appear. Entries that show only a call come without a potency. The source made the active and inactive calls. Calls come from the whole dose curve; as a rule, active = well fitted cell-killing curve with a large enough effect in the repeat runs; inconclusive = weak or mixed curves; inactive = flat fitted curve, though single readings scatter.
# Experiment: qHTS RealTime-Glo MT Cell Viability Assay in HepG2 cells - 8 hour (AID 1224873); note: nearly all actives have a fitted effect of over 55% in size
# Settings: RealTime-Glo luminescence; series mostly up to 76.8 µM
# Excerpt: National Center for Advancing Translational Sciences [NCATS]
# NIH Chemical Genomics Center [NCGC]
# U.S. Environmental Protection Agency [EPA]
# National Institutes of Environmental Health Sciences [NIEHS]
# National Toxicology Program [NTP]
# U.S. Food and Drug Administration [FDA]
# Measure of cell viability is critical in the cell-base assay. Analysis of cell viability is necessary for the characterization of cell responses to cytotoxic drugs and environmental stress. A RealTime-Glo MT Cell Viability Assay to monitor cell viability in real time of continues cell culture during 40 hours of compound treatment was used to screen Tox21 10K library compounds in HepG2 cells. The RealTime-Glo MT Cell Viability Assay is a nonlytic, homogeneous, bioluminescent method to measure cell viability in real time using a simple, plate-based method. The assay involves adding NanoLuc luciferase and a cell-permeant prosubstrate to cells in culture. Viable cells reduce the proprietary prosubstrate to generate a substrate for NanoLuc luciferase. This substrate diffuses from cells into the surrounding culture medium, where it is rapidly used by the NanoLuc Enzyme to produce a luminescent signal. The signal correlates with the number of viable cells, making the assay well suited for cytotoxicity studies.
# Tox21 Assay Protocol Summary:
# The mixture of HepG2 cell suspension and reagents were dispensed at 600cells/6 ul/well in 1536-well tissue culture treated black solid bottom plates using a Multidrop dispenser. After the assay plates were incubated at a 37 C/5% CO2 incubator for 5 hours, 23 nL of compounds dissolved in DMSO, positive and negative controls was transferred to the assay plate by a pintool work station. The plates were incubated at 37 C for 40 hours. The luminescence intensity were measured at 0h, 8h, 16h, 24h, 32h and 40h time points using ViewLux plate reader during compound treatment.
row,SMILES,Potency
1,O=C(O)c1cn(C2CC2)c2cc(Cl)c(F)cc2c1=O,inactive
2,O=CNc1ccccc1,inactive
3,O=C(O)COC(=O)Cc1ccccc1Nc1c(Cl)cccc1Cl,inactive
4,O=C(O)C1CCC(C(=O)O)CC1 (stereo not given),inactive
5,Cc1ccc(C(=O)C(C)CN2CCCCC2)cc1 (stereo not given),inactive
6,CC(C)(C)c1ccc(S)cc1,inactive
7,C=C(C)C(=O)OCCN(C)C,inactive
8,O=c1[nH]cnc2ccccc12,inactive
9,CN1CCC(OC(c2ccccc2)c2ccccc2)CC1,inactive
10,O=C(O)Cn1c(C(=O)Nc2nc(-c3ccccc3Cl)cs2)cc2ccccc21,inactive
11,CCOC(=O)CC(=O)c1cc(F)c(Cl)nc1Cl,inactive
12,O=C(O)/C=C/c1cnc[nH]1,inactive
13,Cn1c(NCCN(CCO)CCCc2ccc([N+](=O)[O-])cc2)cc(=O)n(C)c1=O,inactive
14,O=C(Cl)c1c(Cl)cccc1Cl,inactive
15,NC(=S)N/N=C/c1cccnc1,inactive
16,ClC(Cl)(Cl)c1ccc(C(Cl)(Cl)Cl)cc1,inactive
17,OCC1CC2CC1C1CCC(CO)C21 (stereo not given),inactive
18,CN(C)CCCNCCCN,inactive
19,CCN(CC)CCc1nc(-c2ccccc2)no1,inactive
20,COc1ccc(OC)c(OC)c1,inactive

row,SMILES,Potency
1,Nc1nc(N)c2nc(CNc3ccc(C(=O)N[C@@H](CCC(=O)O)C(=O)O)cc3)cnc2n1,inactive
2,c1ccc(-c2nc[nH]c2-c2ccccc2)cc1,inactive
3,COCCCCCCCCOCCC[Si](C)(O[Si](C)(C)C)O[Si](C)(C)C,inactive
4,Nc1ccc(C(=O)N2CC3CC(CN(Cc4ccccc4)C3)C2)cc1,inactive
5,OCCC1CCCCN1 (stereo not given),inactive
6,CC1=CC(=O)/C(=C(/C)O)C(=O)O1,inactive
7,O=C(Nc1ccccc1)OCC(CN1CCCCC1)OC(=O)Nc1ccccc1 (stereo not given),inactive
8,Cc1ccccn1,inactive
9,CC(C)CC=O,inactive
10,CCCCCOC(=O)COc1cc(N2C(=O)C3=C(CCCC3)C2=O)c(F)cc1Cl,inactive
11,CCN(CC)CCNC(C(=O)OCCC(C)C)c1ccccc1 (stereo not given),inactive
12,COCCO,inactive
13,CC(=O)c1c(C)c([N+](=O)[O-])c(C(C)(C)C)c([N+](=O)[O-])c1C,inactive
14,C1=Cc2ccccc2C1,inactive
15,S=C(S)NCCNC(=S)S,inactive
16,CCCCOC(=O)c1ccccc1C(=O)OCC(CC)CCCC (stereo not given),inactive
17,CCN1CCC[C@H]1CNC(=O)c1c(OC)ccc(Br)c1OC,inactive
18,CC(=O)c1ccc2c(c1)[C@H](NC(=O)c1ccc(F)cc1)[C@@H](O)C(C)(C)O2,inactive
19,CCCCCCc1ccc(N)cc1,inactive
20,CN(C(=O)CCCOc1ccc2[nH]c(=O)ccc2c1)C1CCCCC1,inactive
